High-throughput results deposited in PubChem by The Scripps Research Institute Molecular Screening Center.
The list is not random: actives were taken first. Their share in the collection is about 3.5%.
GPR151 activ – activators of human GPR151, primary screen, cell-based, PathHunter beta-arrestin, luminescence. G-protein coupled receptor 151 (Homo sapiens), Q8TDV0. PathHunter beta-arrestin GPR151 cells. activation, % at 11.2 µM. 1% of 650,000 active; in the data active = activation above about 4.9%
MITF primary – MITF inhibitors, primary screen, biochemical, AlphaScreen, human. inhibition, % at 2.6 µM. Microphthalmia-associated transcription factor (Homo sapiens), O75030. 0.91% of 650,000 active. AlphaScreen MITF homodimerization, bead proximity signal; in the data active = inhibition above about 50%
Target sequence (O75030 whole entry, looked up): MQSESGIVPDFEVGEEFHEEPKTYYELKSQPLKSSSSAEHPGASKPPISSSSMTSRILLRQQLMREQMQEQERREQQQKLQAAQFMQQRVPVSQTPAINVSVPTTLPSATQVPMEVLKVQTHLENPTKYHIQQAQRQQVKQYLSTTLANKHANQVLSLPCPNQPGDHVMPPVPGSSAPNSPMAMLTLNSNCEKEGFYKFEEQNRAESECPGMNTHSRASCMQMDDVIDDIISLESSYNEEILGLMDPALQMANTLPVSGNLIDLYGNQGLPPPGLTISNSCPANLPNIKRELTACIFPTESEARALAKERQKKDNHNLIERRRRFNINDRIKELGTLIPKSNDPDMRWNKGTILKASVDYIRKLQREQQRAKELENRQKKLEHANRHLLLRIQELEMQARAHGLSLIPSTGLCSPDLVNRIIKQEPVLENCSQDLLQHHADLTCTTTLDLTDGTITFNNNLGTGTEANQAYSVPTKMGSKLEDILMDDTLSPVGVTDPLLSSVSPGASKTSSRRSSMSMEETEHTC
FBW7 act – FBW7 E3 ligase activators, primary screen, biochemical, AlphaScreen, human; F-box/WD repeat-containing protein 7 (Homo sapiens), Q969H0; AlphaScreen FBW7–phospho-cyclin E peptide binding, activator screen; normalized activity (activation), % at 26.1 µM; 0.13% of 650,000 active; AID 1259310, 2017; in the data active = normalized activity above about 1.9%;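 note: purified mutant Fbw7 with reduced substrate affinity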
TEAD-YAP inh – TEAD-YAP interaction inhibition, primary screen, TEAD-YAP interaction inhibitor project, luminescence, HEK-TIYL cells. TEAD-Gal4/YAP UAS-luciferase luminescence. inhibition, % at 9.12 µM. 1.4% of 640,000 active. AID 1259422, 2018; in the data active = inhibition above about 32%
Each line names hits and unclear results; the compound was inactive in the other large screens; ! = repeats disagree.

CC(=O)Nc1ccc(-c2nc3c(C)cc(NC(C)=O)cc3[nH]2)cc1	none
CN1CCC(=NNC(=O)C2COc3ccccc3O2)CC1 (stereo not given)	TEAD-YAP inh 38
Cc1ccc(C)n1CC(O)c1ccccc1 (stereo not given)	none
C=CCN1/C(=C/C=C/c2sc3ccccc3[n+]2CC=C)Sc2ccccc21	TEAD-YAP inh 88.6
CCOC(=O)c1ccc(NC(=O)c2cc([N+](=O)[O-])ccc2Cl)cc1	TEAD-YAP inh 39
C=C(C)[C@@H]1CC=C(CN2CCc3nnc(CNC(=O)CCc4cccnc4)n3CC2)CC1	none
O=C(c1ccc(S(=O)(=O)c2ccccc2Cl)c([N+](=O)[O-])c1)N1CCN(Cc2ccccc2)CC1	TEAD-YAP inh 33
O=C1Nc2c(I)cccc2C1=O	none
NC(=O)c1ccc(-c2nc(NCCN3CCOCC3)c3ncn(-c4ccsc4)c3n2)cc1	TEAD-YAP inh 33
CC(=O)N1CCc2c(sc(NC(=O)/C=C/c3ccccc3Cl)c2C#N)C1	TEAD-YAP inh 49.5
COC(=O)c1ccc(C2Oc3c(OC)cccc3C3CC(c4cccc(OC)c4)=NN32)cc1 (stereo not given)	TEAD-YAP inh 63
CC1(CCC(=O)NC2CCc3ccccc32)CCC(=O)N1 (stereo not given)	none
c1ccc2[nH]c(CNc3nc(N4CCOCC4)nc4c3ncn4-c3ccsc3)nc2c1	TEAD-YAP inh 88
Cc1ccc(Oc2ccc(N3C(=O)c4cccc([N+](=O)[O-])c4C3=O)cc2)cc1C	TEAD-YAP inh 32.7
O=C(CN1CCN(CC(=O)Nc2ccc(Cl)c(C(F)(F)F)c2)CC1)Nc1ccc(F)cc1	none
CC(=O)N1CCc2cc(Br)cc(S(=O)(=O)Nc3ccc(C)cc3)c21	none
Fc1ccccc1C1CC(c2ccccc2)=NN1c1ccccc1 (stereo not given)	FBW7 act 3.3
CCOC(=O)c1ccccc1Oc1cc([N+](=O)[O-])cc2c1C(=O)Nc1ccccc1O2	none
CCOc1ccc2nc(NC(=O)Nc3cccc(OC)c3)sc2c1	none
COc1ccc(S(=O)(=O)N2c3ccc(C)cc3C(C)=CC2(C)C)cc1	TEAD-YAP inh 62
Nc1ncc(Cc2ccccc2)s1	none
Cc1cc(C(=O)CCl)c(C)n1Cc1ccco1	none
COc1ccc(S(=O)(=O)NCc2ccccc2C)cc1I	none
Clc1ccc(-n2ncc3c(N4CCCC4)ncnc32)cc1	TEAD-YAP inh 35
O=C(N/N=C/c1cc(Cl)cc(Cl)c1O)c1ccncc1	MITF primary 95.6, TEAD-YAP inh 32.3
CN1/C(=C\C=C/C(=O)c2c(O)c3ccccc3oc2=O)C(C)(C)c2ccccc21	none
CCC(CC)NC(=O)c1cccc(I)c1	TEAD-YAP inh 34
Cc1ccc(C(C(=O)NCC2CCCO2)N(C(=O)C(=O)NC2CCCC2)C(C)C)o1 (stereo not given)	none
CCn1c(SCC(N)=O)nc2ccc(I)cc2c1=O	none
Cc1cccc(C(=O)NNS(=O)(=O)c2cccc([N+](=O)[O-])c2)c1	none
CCC(c1nnnn1CCOC)N1CCN(c2ccccc2F)CC1 (stereo not given)	none
OCc1ccccc1-c1cnn2c(N3CCC(O)CC3)ccnc12	none
CCC(C)N(C(=O)c1ccc([N+](=O)[O-])cc1)C(C)CC (stereo not given)	none
Cc1cc(C(=O)NN)c2ccccc2n1	TEAD-YAP inh 43.6
O=C1CC(C(=O)N2CCC(Oc3ccc(C(=O)NCCc4ccccc4)cc3)CC2)CN1 (stereo not given)	TEAD-YAP inh 80
Cc1c(CCNS(=O)(=O)c2ccc(F)cc2)sc2nc(-c3ccc(F)cc3)nn12	TEAD-YAP inh 37
O=C1CC(N2CCCCC2)C=C1Nc1ccc(F)cc1 (stereo not given)	none
CC(=O)Oc1cc(N2CCOCC2)c(OC(C)=O)c2c1C(=O)c1ccccc1C2=O	TEAD-YAP inh 64
Cc1c(C(=O)OCCOc2ccccc2)[nH]c2c1C(=O)CCC2	TEAD-YAP inh 43
COc1cccc(C(C(=O)NC(C)(C)C)N(C(=O)c2csnn2)c2ccccc2C)c1 (stereo not given)	none
CC(C)(C)NC(=O)c1cc2c(s1)CCCCC2	none
CCN(CC)C(=O)N1CCN(S(=O)(=O)c2cccc([N+](=O)[O-])c2)CC1	none
O=C(Nc1ccc(-c2nc3ccc(NC(=O)c4ccccc4)cc3[nH]2)cc1)c1ccccc1	none
Fc1ccccc1-c1cnn2c(N3CCOCC3)ccnc12	TEAD-YAP inh 64
COC(=O)c1nn(-c2ccc3c(c2)CCN3C(C)=O)cc1O	TEAD-YAP inh 94
Cc1ccn2c(-c3csc(Nc4ccc(Cl)cc4)n3)c(C)nc2c1	TEAD-YAP inh 54.6
COc1cccc(-n2cc(C(=O)Nc3nccs3)c3ccccc3c2=O)c1	TEAD-YAP inh 43.0
O=C(Nc1nc(-c2ccccn2)cs1)C1CC1	none
CNC(=O)c1ccc2cnc(Nc3ccc(-n4cnc(N5CCOCC5)n4)cc3)nc2c1	TEAD-YAP inh 54.9
CCC(=O)Nc1ccccc1N1CCCC1	none
CC(=O)c1ccc(OCCCC(=O)NCc2ccco2)cc1	none
O=c1c(-c2cnn(-c3ccccc3)c2)coc2c(O)c(O)ccc12	none
N#Cc1nc(-c2cccc(Cl)c2)oc1N1CCN(C(=O)c2ccccc2)CC1	none
CCOc1ccccc1Nc1nc(-c2cc3cc(Br)ccc3oc2=O)cs1	none
Cc1ccc(-n2c(SCC(=O)N3CCCCCC3)nc3c(sc(=S)n3-c3ccc(C)c(C)c3)c2=O)cc1	none
Cc1sc(NC(=O)/C=C/c2ccc(Cl)cc2)c(C(N)=O)c1C	none
CC(C)c1ccc(NC(=O)CSc2nc3ccccc3n2S(=O)(=O)c2ccc(Br)cc2)cc1	none
CCCCC(=O)Nc1nnc(CSCc2ccccc2)s1	none
O=C(N/N=C/c1cc([N+](=O)[O-])ccc1Cl)c1cccnc1	none
Cn1cnnc1-c1ccc(Nc2nccc(-c3cncc(N4CCOCC4)c3)n2)cc1	TEAD-YAP inh 33
Cc1cncc2cccc(NC3CCCNC3)c12 (stereo not given)	TEAD-YAP inh 94
N#CSCCCOc1ccc2ccccc2c1	TEAD-YAP inh 47
O=c1c(CN2CCN(c3ccc([N+](=O)[O-])cc3)CC2)coc2ccc(Cl)cc12	none
CN1CCN(NC(NC(=O)OCC2CCCO2)C(Cl)(Cl)Cl)CC1 (stereo not given)	none
O=C1CC(N2CCN(Cc3ccccc3)CC2)C(=O)N1c1ccc(F)cc1F (stereo not given)	none
COc1cccc(C2C=C(c3cccc(Br)c3)Nc3nnnn32)c1 (stereo not given)	TEAD-YAP inh 49
N#Cc1c(NC(=O)CCc2ccccc2)sc2c1CCCC2	TEAD-YAP inh 47
C=CCN1CCC(c2nc(-c3cccnc3)no2)CC1	none
COc1ccc(C(=O)c2cnc3ncccn23)cc1	none
